Among the data in PubChem BioAssay (Tox21) are Potency values, retold here.

Values without a mark were called inactive. Results filed as inconclusive are left out. Activity calls are given as the source filed them. Unless noted, calls come from the whole dose curve.

Experiment [1] can be described thus: Nuclear factor erythroid 2-related factor 2/antioxidant responsive element (Nrf2/ARE) small molecule agonists: qHTS cell viability counter screen in human keratinocytes (AID 1919968; active = well fitted curve in the direction sought with a large enough effect in the repeat runs; an effect the other way counts as inactive or inconclusive; note: nearly all actives have a fitted effect of over 55% in size; note: potency is the fitted concentration of half-maximal effect). A digest of the protocol: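 After a 5 h attachment period, ARE-reporter keratinocytes were dosed with compounds in DMSO and then cultured 23 h at 37 C. Cell viability came from CellTiter-Fluor signal read after a further 1 h.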

Experiment [2] concerns the target Gonadotropin-releasing hormone receptor (Homo sapiens) (UniProt P30968). Description: Human gonadotropin-releasing hormone receptor (GnRHR) small molecule agonists, calcium flux assay in GnRHR-HEK293 cells (AID 1920063). Note: nearly all actives have a fitted effect of over 35% in size. A digest of the protocol: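 We seeded human GnRHR-expressing HEK293 cells for 18 hours, loaded them with calcium dye for an hour at 37 C, added test compounds, and recorded fluorescence intensity kinetically for three minutes.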

Experiment [3] deals with KiSS-1 receptor (Homo sapiens) (UniProt Q969F8). The experiment is described as follows: Human kisspeptin (KISS1R) small molecule agonists, calcium flux assay in KISS1R-HEK293 cells (AID 1920064; active = well fitted curve in the direction sought with a large enough effect in the repeat runs; an effect the other way counts as inactive or inconclusive). A digest of the protocol:
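Kinetic calcium assay, 1 s sampling over 3 min at Ex/Em 480/540, in HEK293 cells engineered with human KISS1R; compounds delivered in DMSO after 1 h dye loading.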

Experiment [4] is described as follows: G protein-coupled receptor (GPCR) small molecule agonists, calcium flux assay: HEK293 wild type cell line counter screen (AID 1920065). In outline: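 Calcium-sensitive dye, loaded 1 h at 37 C into cells cultured 18 h, reports compound-evoked calcium release as fluorescence (Ex/Em 480/540), measured over 3 min. Agonist mode; 15-point titrations, triplicate.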

Experiment [5] in a line: p53 small molecule agonists, cell-based qHTS assay with human liver microsomes (AID 1963577). A digest of the protocol:
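Compounds act here after metabolic activation: human liver microsomes and NADPH, both at 0.5 mg/mL final, were co-added to p53RE-bla cells. Incubation ran 16 h at 37 C, followed by LiveBLAzer detection.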

Experiment [6] in a line: p53 small molecule agonists, cell-based qHTS assay with rat liver microsomes (AID 1963578). A digest of the protocol:
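Read-out is beta-lactamase reporter fluorescence (LiveBLAzer, 2 h, room temperature, dark) in p53RE-bla cells treated 16 h at 37 C with compound, rat liver microsomes and NADPH, both 0.5 mg/mL final.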

Experiment [7] in a line: p53 small molecule agonists, cell-based qHTS assay with human liver microsomes: qHTS cell viability counter screen (AID 1963579). Note: nearly all actives have a fitted effect of over 45% in size. Note: potency is the fitted concentration of half-maximal effect. In outline:
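Cells carrying the p53 response-element beta-lactamase reporter are treated for 16 h at 37 C with test compounds in the presence of human liver microsomes and NADPH (both 0.5 mg/mL final); ATP-based CellTiter-Glo luminescence then reports viability.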

A short description of experiment [8]: p53 small molecule agonists, cell-based qHTS assay with rat liver microsomes: qHTS cell viability counter screen (AID 1963580). Note: nearly all actives have a fitted effect of over 45% in size. Note: potency is the fitted concentration of half-maximal effect. In outline:
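p53RE-bla HCT-116 cells (4,000/well) rested 5 h at 37 C, then given Tox21 compounds in DMSO with rat liver microsomes (0.5 mg/mL final) plus NADPH (0.5 mg/mL final) for 16 h at 37 C. Viability read by CellTiter-Glo luminescence after 30 min at room temperature.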

Experiment [9] in a line: p53 small molecule agonists, cell-based qHTS assay: qHTS cell viability counter screen (AID 1963581). Note: nearly all actives have a fitted effect of over 45% in size. In outline: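 Following 5 h attachment, HCT-116 p53RE-bla cells took up compound for 16 h at 37 C; the reporter was read with B/G FRET substrate (2 h RT), and viability then via CellTiter-Glo ATP luminescence.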
Experiment [10] in a line: p53 small molecule agonists, cell-based qHTS assay (AID 1963582; active = well fitted activation curve with a large enough effect in the signal ratio in the repeat runs, not every such curve was filed as active; the % refers to the signal ratio). In outline:
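In this cell-based concentration-response screen, a p53 response element drives beta-lactamase; cells received DMSO-borne compounds after 5 h culture and were incubated a further 16 h before FRET substrate development.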

Experiment [11] addresses 5-hydroxytryptamine receptor 2A (Homo sapiens) (UniProt P28223). Description: 5-hydroxytryptamine receptor 2A (HTR2A) small molecule antagonists, cell-based qHTS assay (AID 1963586). Note: nearly all actives have a fitted effect of over 45% in size. Note: potency is the fitted concentration of half-maximal effect. A digest of the protocol: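 Antagonist-mode intracellular calcium assay: DOI (4 nM) added after 5 min compound pre-incubation at room temperature to dye-loaded HTR2A-CHO cells. Fluorescence followed for 3 min, sampled every second.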

Experiment [12] shares this target. The experiment is described as follows: 5-hydroxytryptamine receptor 2A (HTR2A) small molecule agonists, cell-based qHTS assay (AID 1963587). Note: nearly all actives have a fitted effect of over 30% in size. Note: potency is the fitted concentration of half-maximal effect. In outline:
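HTR2A-CHO cells, plated 18 h at 37 C/5% CO2, dye-loaded 1 h at 37 C; compounds in DMSO added by pin tool (agonist mode). Intracellular calcium flux read as kinetic fluorescence on FDSS over 2 min at 1 s intervals.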

In experiment [13] the target is Muscarinic acetylcholine receptor M1 (Homo sapiens) (UniProt P11229). Description: Cholinergic receptor muscarinic 1 (CHRM1) small molecule agonists, cell-based qHTS assay (AID 1963589). Note: nearly all actives have a fitted effect of over 35% in size. A digest of the protocol: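 Measures agonist-induced intracellular calcium rise. Stable human CHRM1 CHO line, 1 h dye load at 37 C, compounds from DMSO, kinetic fluorescence read.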
Muscarinic acetylcholine receptor M1 (Homo sapiens), sequence (P11229 whole entry, looked up): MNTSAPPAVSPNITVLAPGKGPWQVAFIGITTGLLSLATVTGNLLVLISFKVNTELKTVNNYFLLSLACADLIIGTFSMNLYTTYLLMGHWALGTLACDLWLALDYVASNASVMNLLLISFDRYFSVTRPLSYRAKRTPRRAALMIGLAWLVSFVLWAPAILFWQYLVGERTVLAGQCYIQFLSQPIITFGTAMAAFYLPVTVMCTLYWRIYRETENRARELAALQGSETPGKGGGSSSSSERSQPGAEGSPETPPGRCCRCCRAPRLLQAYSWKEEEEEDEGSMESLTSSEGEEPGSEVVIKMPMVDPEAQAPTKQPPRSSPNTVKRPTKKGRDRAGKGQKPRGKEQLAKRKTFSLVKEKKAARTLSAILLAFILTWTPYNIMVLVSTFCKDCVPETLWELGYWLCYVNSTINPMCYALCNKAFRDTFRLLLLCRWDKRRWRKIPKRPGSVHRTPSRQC

Experiment [14] can be described thus: cAMP Responsive Elements (CRE) small molecule agonists, cell-based qHTS assay (AID 1963590). In outline:
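A CRE-responsive beta-lactamase reporter in HEK 293T cells was used. Treatment ran 3 h at 37 C; detection used LiveBLAzer B/G FRET substrate for 2 h at room temperature.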

The nature of experiment [15]: cAMP Responsive Elements (CRE) small molecule antagonists, cell-based qHTS assay (AID 1963591; active = well fitted inhibition curve with a large enough effect in the signal ratio in the repeat runs, not every such curve was filed as active; the % refers to the signal ratio). A digest of the protocol: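 HEK293T cells carrying a CRE-driven beta-lactamase reporter receive compound and NKH477 (0.25 uM final) for 3 h. Fluorescence from LiveBLAzer B/G FRET substrate is read after 2 h at room temperature.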
The target of experiment [16] is Beta-2 adrenergic receptor (Homo sapiens) (UniProt P07550). The experiment is described as follows: Adrenergic beta2 receptor (ADRB2) small molecule antagonists, cell-based qHTS assay (AID 1963592). Note: series mostly up to about 92 µM; nearly all actives have a fitted effect of over 50% in size. A digest of the protocol:
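Cells (CHO, stable ADRB2 overexpression) incubated 18-20hr at 37C; compounds added from DMSO; agonist mix (1nM isoproterenol, 100uM IBMX, 25uM Ro-20-1724) added; 0.5hr RT; d2-cAMP and anti-cAMP-cryptate added; 1hr RT; 665/615 nm read.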

Experiment [17] concerns the target D(2) dopamine receptor (Homo sapiens) (UniProt P14416). The experiment is described as follows: Dopamine D2 receptor (DRD2) small molecule agonists, cell-based qHTS assay (AID 1963594). Note: nearly all actives have a fitted effect of over 35% in size. A digest of the protocol: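 HEK293 cells stably expressing DRD2 were cultured 24 h at 37 C, then given Ro20-1724 (0.1 mM final) and compounds for 10 min at room temperature. NKH477 (200nM) was then added for 30 min. cAMP was read by HTRF.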

For experiment [18] the target is unchanged. The experiment is described as follows: Dopamine D2 receptor (DRD2) small molecule antagonists, cell-based qHTS assay (AID 1963595; active = well fitted inhibition curve with a large enough effect in the signal ratio in the repeat runs, with a control signal flat; the % refers to the signal ratio; note: potency is the fitted concentration of half-maximal effect). A digest of the protocol: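 In this cell-based antagonist screen, compounds act for 10 min at room temperature before a 30 min challenge with 12 nM quinpirole and 200 nM NKH477. cAMP is quantified by HTRF competition in DRD2-HEK293 cells containing 0.1 mM Ro20-1724.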

Experiment [19] concerns the target Muscarinic acetylcholine receptor M1 (Homo sapiens) (UniProt P11229). The experiment is described as follows: Cholinergic receptor muscarinic 1 (CHRM1) small molecule antagonists, cell-based qHTS assay (AID 1963588). Note: nearly all actives have a fitted effect of over 40% in size. In outline:
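CHRM1-CHO calcium-flux assay, antagonist mode. Cells were seeded 18 h, dye-loaded 1 h at 37 C and given compound for 5 min at RT, then acetylcholine was added at 50nM. FDSS fluorescence was read 3 min; 15 concentrations, three runs.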

For experiment [20], the target named is Beta-2 adrenergic receptor (Homo sapiens) (UniProt P07550). Description: Adrenergic beta2 receptor (ADRB2) small molecule agonists, cell-based qHTS assay (AID 1963593).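 Note: CHO cells stably overexpressing human ADRB2.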 A digest of the protocol:
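CHO cells stably over-expressing ADRB2 were plated overnight at 37C, then dosed with compounds plus a stimulation mix containing 100uM IBMX and 25uM Ro-20-1724 for 0.5hr at room temperature. cAMP was measured by HTRF competition, 1hr.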

Gonadotropin-releasing hormone receptor (Homo sapiens), sequence (P30968 whole entry, looked up): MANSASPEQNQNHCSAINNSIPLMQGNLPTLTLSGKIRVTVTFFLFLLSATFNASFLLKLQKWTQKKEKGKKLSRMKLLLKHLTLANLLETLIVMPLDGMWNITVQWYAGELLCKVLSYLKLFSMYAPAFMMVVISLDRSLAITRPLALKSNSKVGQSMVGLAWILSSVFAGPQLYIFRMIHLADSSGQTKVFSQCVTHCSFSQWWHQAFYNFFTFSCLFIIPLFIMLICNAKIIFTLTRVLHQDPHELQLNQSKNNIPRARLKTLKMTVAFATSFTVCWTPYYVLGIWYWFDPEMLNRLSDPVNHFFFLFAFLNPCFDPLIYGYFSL
D(2) dopamine receptor (Homo sapiens), sequence (P14416 whole entry, looked up): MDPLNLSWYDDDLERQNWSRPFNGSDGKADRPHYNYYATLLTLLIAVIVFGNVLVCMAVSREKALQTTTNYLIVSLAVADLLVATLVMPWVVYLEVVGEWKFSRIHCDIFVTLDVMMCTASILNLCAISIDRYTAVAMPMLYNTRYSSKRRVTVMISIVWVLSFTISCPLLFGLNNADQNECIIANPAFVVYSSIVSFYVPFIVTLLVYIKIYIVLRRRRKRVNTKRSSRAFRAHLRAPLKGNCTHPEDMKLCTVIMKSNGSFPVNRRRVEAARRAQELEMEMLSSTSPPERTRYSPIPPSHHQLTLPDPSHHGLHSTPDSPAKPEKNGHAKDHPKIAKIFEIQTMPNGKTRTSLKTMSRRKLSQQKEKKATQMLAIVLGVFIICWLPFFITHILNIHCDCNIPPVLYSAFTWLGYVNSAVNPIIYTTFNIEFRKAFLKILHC
Beta-2 adrenergic receptor (Homo sapiens), sequence (P07550 whole entry, looked up): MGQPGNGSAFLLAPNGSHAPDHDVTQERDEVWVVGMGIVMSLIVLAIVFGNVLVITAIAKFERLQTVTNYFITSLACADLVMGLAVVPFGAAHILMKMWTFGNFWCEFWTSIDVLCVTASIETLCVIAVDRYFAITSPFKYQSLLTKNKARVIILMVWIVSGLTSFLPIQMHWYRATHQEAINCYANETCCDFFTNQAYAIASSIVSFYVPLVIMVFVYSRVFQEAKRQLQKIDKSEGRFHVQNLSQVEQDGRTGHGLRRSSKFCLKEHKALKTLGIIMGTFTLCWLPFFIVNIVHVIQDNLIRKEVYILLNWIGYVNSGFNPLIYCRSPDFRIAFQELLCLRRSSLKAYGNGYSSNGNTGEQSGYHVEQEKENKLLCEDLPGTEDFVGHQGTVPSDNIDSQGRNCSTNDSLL
KiSS-1 receptor (Homo sapiens), sequence (Q969F8 whole entry, looked up): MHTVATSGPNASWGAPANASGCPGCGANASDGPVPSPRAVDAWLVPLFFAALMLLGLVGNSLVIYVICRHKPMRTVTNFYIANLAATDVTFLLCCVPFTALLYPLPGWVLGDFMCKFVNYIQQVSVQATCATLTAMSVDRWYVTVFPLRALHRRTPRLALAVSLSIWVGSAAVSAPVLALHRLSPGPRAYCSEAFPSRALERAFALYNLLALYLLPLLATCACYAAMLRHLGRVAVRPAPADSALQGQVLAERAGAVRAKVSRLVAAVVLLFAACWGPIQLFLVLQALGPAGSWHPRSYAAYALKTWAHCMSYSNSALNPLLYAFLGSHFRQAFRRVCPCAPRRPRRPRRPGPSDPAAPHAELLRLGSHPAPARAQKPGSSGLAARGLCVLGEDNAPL
5-hydroxytryptamine receptor 2A (Homo sapiens), sequence (P28223 whole entry, looked up): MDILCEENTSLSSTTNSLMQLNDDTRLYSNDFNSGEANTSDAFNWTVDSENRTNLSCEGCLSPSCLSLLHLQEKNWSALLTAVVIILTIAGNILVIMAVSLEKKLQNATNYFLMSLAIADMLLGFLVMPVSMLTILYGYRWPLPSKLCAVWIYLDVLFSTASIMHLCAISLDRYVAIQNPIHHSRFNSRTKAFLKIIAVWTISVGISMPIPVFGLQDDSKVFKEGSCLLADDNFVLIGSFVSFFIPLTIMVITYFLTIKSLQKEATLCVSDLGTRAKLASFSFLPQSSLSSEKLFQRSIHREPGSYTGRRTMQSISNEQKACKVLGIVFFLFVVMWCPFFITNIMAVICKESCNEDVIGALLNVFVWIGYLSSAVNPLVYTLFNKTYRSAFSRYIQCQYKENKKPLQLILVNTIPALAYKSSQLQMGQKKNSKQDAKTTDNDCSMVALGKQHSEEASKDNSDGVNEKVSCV

`CN`: the Potency entry in [1], in [2], in experiment [3], in experiment [4], in experiment [5] and in [6] was “inactive” each time. The Potency result in experiment [7], in experiment [8], in [9], in experiment [10], in experiment [11] and in [12] was “inactive” throughout. The Potency result in [13], in [14], in experiment [15], in experiment [16], in [17] and in experiment [18] was “inactive” in each case.

For the molecule `c1ccc2c(c1)CCNC2`, the Potency entry in experiment [1], in experiment [2], in experiment [3], in [4], in experiment [5] and in [6] was “inactive” in each case. Further, the Potency result in [7], in experiment [8], in [9], in experiment [10], in experiment [12] and in experiment [19] was “inactive” each time. For the same molecule, the Potency entry in [14], in experiment [15], in experiment [16], in experiment [17] and in [18] was “inactive” each time.

Regarding `CCCCNP(N)(N)=S`, the Potency result in [1], in experiment [2], in experiment [3], in experiment [4], in [5] and in experiment [6] was “inactive” each time. Moreover, the Potency result in [7], in experiment [8], in experiment [9], in experiment [10], in experiment [11] and in experiment [12] was “inactive” each time. Moreover, the Potency entry in experiment [19], in experiment [13], in experiment [14], in experiment [15], in experiment [16] and in experiment [17] was “inactive” in each case. Moreover, the Potency entry in experiment [18] is “inactive”.

Turning to `COc1cc(CCN)cc(OC)c1OC`, the Potency entry in experiment [1], in [2], in [3], in experiment [4], in [5] and in experiment [6] was “inactive” each time. In addition, the Potency result in experiment [7], in [8], in [9], in experiment [10], in experiment [19] and in [13] was “inactive” throughout. Further, the Potency result in [15], in experiment [17] and in [18] was “inactive” each time. Moreover, the figures for the Potency in experiment [11] and in [12] were 0.182 µM (active) and 0.0752 µM (active), respectively.

Turning to `[O]=[Cd]`, the Potency entry in experiment [1], in [2], in experiment [3], in [4], in [5] and in experiment [6] was “inactive” each time. For the same molecule, the Potency entry in experiment [7], in experiment [8], in experiment [9], in experiment [10], in experiment [11] and in experiment [12] was “inactive” throughout. Further, the Potency result in experiment [19], in experiment [14], in experiment [15], in experiment [16], in experiment [17] and in experiment [18] was “inactive” throughout.

Regarding `Cc1ccccc1`, the Potency entry in [1], in [5], in experiment [6], in [7], in experiment [8] and in [9] was “inactive” each time. The Potency result in [10] is “inactive”.

Turning to `CCCN(CCC)c1c([N+](=O)[O-])cc(S(N)(=O)=O)cc1[N+](=O)[O-]`, the Potency was 51.8 µM (active) in experiment [1]; 38.8 µM (active) in [7]; 49.4 µM (active) in [8]; 37 µM (active) in experiment [12]; 30.6 µM (active) in [18]. The Potency result in experiment [4] and in [11] was “inactive” throughout.

In the case of `CCCN(CC)CC1COC2(CCC(C(C)(C)C)CC2)O1` (configuration not stated), the Potency result in [1], in experiment [2], in [3], in experiment [4], in experiment [5] and in experiment [6] was “inactive” throughout. Moreover, the Potency result in experiment [7], in experiment [8], in experiment [9], in [10], in experiment [19] and in experiment [13] was “inactive” in each case. In addition, the Potency entry in experiment [14], in [15], in [16], in experiment [20], in [17] and in experiment [18] was “inactive” in each case. The figures for the Potency in experiment [11] and in experiment [12] were 10.6 µM (active) and 43.6 µM (active), respectively.

As for `CCC/C(=N\OCC)C1=C(O)CC(CC(C)SCC)CC1=O` (configuration not stated), the Potency entry in [1], in experiment [2], in [3], in [4], in experiment [5] and in experiment [6] was “inactive” throughout. The Potency result in experiment [7], in experiment [8], in experiment [9], in experiment [10], in experiment [12] and in experiment [13] was “inactive” in each case. Further, the Potency entry in experiment [17] and in experiment [18] was “inactive” in each case.
